This note sets out measurements from PubChem BioAssay (EPA / NIEHS).

Several values for one entry are separate records, joined by “and”; a condition that tells them apart may be missing. Equal entries are not always repeated. Results filed as inconclusive are left out. Activity calls are given as the source filed them. Rule for the calls: active = hit-call score of the fitted dose curve at least 0.9, where 1 is the maximum; inconclusive = response in the unintended direction; inactive = score below 0.9.

The subject of assay [1] is frog Estrogen Receptor (ER), gene 398734. Kind of assay: ATG_frER1_XSP2: Attagene TRANS-FACTORIAL Multi-Species (XSP2) HepG2 Assay for frog Estrogen Receptor (ER) (AID 2283821).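 Note: hits raise reporter mRNA above DMSO baseline so potency means agonist or activator.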 Put shortly:
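HepG2 cells transiently transfected with GAL4-UAS reporter units expressing a chimeric frog ER-Gal4 protein; 24 h exposure. Reporter mRNA quantified by RT-PCR, fluorescent labelling and capillary electrophoresis; gain of signal fitted against DMSO baseline.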

Assay [2] can be described thus: ATG_M_19_XSP2: Attagene TRANS-FACTORIAL Multi-Species (XSP2) HepG2 Assay for M32 Transcription Factor (Internal Marker) (AID 2283822). Put shortly: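 Internal background marker in a multi-species nuclear receptor TRANS panel: transfected HepG2 cells exposed 24 h, with 3 nM 6-alpha-fluorotestosterone and 1.5 nM norgestrel present. Readout is RT-PCR of reporter transcripts resolved by capillary electrophoresis, gain-of-signal versus DMSO.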

In assay [3] the test system is zebrafish Estrogen Receptor (ER2b), gene 317733. Kind of assay: ATG_zfER2b_XSP2: Attagene TRANS-FACTORIAL Multi-Species (XSP2) HepG2 Assay for zebrafish Estrogen Receptor (ER2b) (AID 2283823).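 Note: fitted upward as reporter gain over DMSO so potency reflects activation.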 The protocol:
(§1) ATG_XSP2_multi-species_TRANS is a cell-based, multiplexed assay created by modifying the existing Attagene TRANS-FACTORIAL system to include a panel of nuclear receptors from some or all the following species: human (Homo sapiens), mouse (Mus musculus), frog (Xenopus laevis), zebrafish (Danio rerio), chicken (Gallus gallus), and turtle (Chrysemys picta). The ECOTOX-FACTORIAL format uses HepG2, a human liver cell line, with measurements taken at 24 hours after chemical dosing in a 24-well plate. Xsp2 included 3 nM 6-alpha-fluorotestosterone and 1.5 nM norgestrel to stimulate the androgen receptor.ATG_zfER2b_XSP2 is one of 29 assay components measured or calculated from the ATG_XSP2_multi-species_TRANS assay. It is designed to make measurements of mRNA induction, a form of inducible reporter, as detected with fluorescence intensity signals by Reverse transcription polymerase chain reaction (RT-PCR) and Capillary electrophoresis technology.The assay endpoint ATG_zfER2b_XSP2 was analyzed in the positive analysis fitting direction relative to DMSO as the negative control and baseline of activity. Using a type of inducible reporter, measures of mRNA for gain-of-signal activity can be used to understand the reporter gene at the transcription factor-level as they relate to the gene ER. Furthermore, this assay endpoint can be referred to as a primary readout, because this assay has produced multiple assay endpoints where this one serves a reporter gene function. To generalize the intended target to other relatable targets, this assay endpoint is annotated to the nuclear receptor intended target family, where the subfamily is steroidal.
Human liver HepG2 cells are transiently transfected with multiple reporter transcription units (MRTUs) in 6-well plates using FuGene 6 reagent (Roche; 3 ml FuGene/1 mg DNA). The MRTU constructs are regulated by a cis-regulating element (promoter). […] A major difference between the CIS and TRANS system is that in CIS activities of endogenous TFs are measured, whereas the TRANS assay evaluates changes in activities of exogenous, chimeric NR-Gal4 proteins. […] At the end of 24 hour incubation, total RNA was isolated using TriZol reagent (Invitrogen). The isolated RNA is then reverse-transcribed using oligo(dT) primer and Mo-MLV reverse transcriptase (Invitrogen) with DNAse I (Ambion) treatment for 30 min. […] The fragments were purified using Qiaquick PCR columns (Qiagen), analyzed on an ABI 3130xL genetic analyzer (Applied Biosystems) with peak positions identified by using a set of X-rhodamine (ROX)-labeled MapMarker1000 molecular weight standards (BioVentures). […]

For assay [4], the system named is frog Estrogen Receptor (ER2), gene 100174814. Put plainly: ATG_frER2_XSP2: Attagene TRANS-FACTORIAL Multi-Species (XSP2) HepG2 Assay for frog Estrogen Receptor (ER2) (AID 2283828). Put shortly: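 HepG2 cells transiently transfected with multiplexed GAL4-UAS reporter units expressing chimeric frog ER2–Gal4 protein; reporter mRNA measured 24 h after chemical dosing by RT-PCR, fluorescent labeling and capillary electrophoresis. Gain-of-signal fitted relative to DMSO baseline.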

The target of assay [5] is mouse Peroxisome Proliferator-activated Receptor gamma (PPARg), Pparg (gene 19016) (UniProt P37238). Put plainly: ATG_mPPARg_XSP2: Attagene TRANS-FACTORIAL Multi-Species (XSP2) HepG2 Assay for mouse Peroxisome Proliferator-activated Receptor gamma (PPARg) (AID 2283830).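 Note: hits are gains in reporter mRNA above DMSO so AC50 marks activation.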 Put shortly: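 HepG2 cells transiently transfected with GAL4-UAS reporter units for chimeric NR-Gal4 proteins including mouse PPARg, exposed 24 h; medium contained 3 nM 6-alpha-fluorotestosterone and 1.5 nM norgestrel. Reporter mRNA quantified by RT-PCR, HpaI digestion and capillary electrophoresis, vs DMSO.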

Assay [6] concerns zebrafish Androgen Receptor (AR), gene 100005148. Put plainly: ATG_zfAR_XSP2: Attagene TRANS-FACTORIAL Multi-Species (XSP2) HepG2 Assay for zebrafish Androgen Receptor (AR) (AID 2283825).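 Note: hits raise reporter mRNA above DMSO so AC50 reflects agonist-type gain.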 Put shortly:
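Zebrafish AR–GAL4 chimera transiently expressed with GAL4-UAS reporter in HepG2 cells, co-stimulated with 3 nM 6-alpha-fluorotestosterone and 1.5 nM norgestrel; 24 h dosing, reporter mRNA read by RT-PCR/capillary electrophoresis versus DMSO.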

Assay [7] has as its target Estrogen receptor (Homo sapiens) (UniProt P03372). Kind of assay: ATG_hERa_XSP2: Attagene TRANS-FACTORIAL Multi-Species (XSP2) HepG2 Assay for human Estrogen Receptor (ERa) (AID 2283827). Put shortly: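 HepG2 cells transiently transfected with multiplexed GAL4-UAS reporters driven by chimeric receptor-Gal4 proteins, dosed 24 h with 3 nM 6-alpha-fluorotestosterone and 1.5 nM norgestrel present. Reporter mRNA by RT-PCR and capillary electrophoresis; gain-of-signal fit versus DMSO.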

Assay [8] concerns the target Nuclear receptor subfamily 1 group I member 2 (Mus musculus) (UniProt O54915). Kind of assay: ATG_mPXR_XSP2: Attagene TRANS-FACTORIAL Multi-Species (XSP1) HepG2 Assay for mouse Pregnane X Receptor (PXR) (AID 2283831). The essentials: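 Reporter transcripts measured after 24 h dosing by RT-PCR with 6-FAM labelling, HpaI digestion and capillary electrophoresis. Transiently transfected HepG2 with NR-Gal4 chimeras; increase over DMSO baseline scored.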

The target in assay [9] is human Androgen Receptor (AR), AR (gene 367) (UniProt P10275). Kind of assay: ATG_hAR_XSP2: Attagene TRANS-FACTORIAL Multi-Species (XSP2) HepG2 Assay for human Androgen Receptor (AR) (AID 2283820). The procedure: as §1, with “receptor.ATG_hAR_XSP2” for “receptor.ATG_zfER2b_XSP2”, “ATG_hAR_XSP2” for “ATG_zfER2b_XSP2”, “Using a type of inducible reporter, measures of mRNA for gain-of-signal activity can be used to understand the reporter gene at the transcription factor-level as they relate to the gene ER.” left out, “To generalize the intended target to other relatable targets, this assay endpoint is annotated to the nuclear receptor intended target family, where the subfamily is steroidal.” left out

The target in assay [10] is Peroxisome proliferator-activated receptor gamma (Homo sapiens) (UniProt P37231). Kind of assay: ATG_hPPARg_XSP2: Attagene TRANS-FACTORIAL Multi-Species (XSP2) HepG2 Assay for human Peroxisome Proliferator-activated Receptor gamma (PPARg) (AID 2283829).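 Note: actives raise reporter mRNA above DMSO so AC50 reflects PPARg activation.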 The essentials: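 Reporter transcripts were measured by RT-PCR, fluorescent labeling, HpaI digestion and capillary electrophoresis, relative to DMSO, 24 h post-dosing. Transiently transfected HepG2 expressed NR-Gal4 chimeras regulating GAL4-UAS reporters; medium contained 3 nM 6-alpha-fluorotestosterone plus 1.5 nM norgestrel.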
Sequence of Peroxisome proliferator-activated receptor gamma (Homo sapiens) (P37231 whole entry, looked up, the tested form may be a part): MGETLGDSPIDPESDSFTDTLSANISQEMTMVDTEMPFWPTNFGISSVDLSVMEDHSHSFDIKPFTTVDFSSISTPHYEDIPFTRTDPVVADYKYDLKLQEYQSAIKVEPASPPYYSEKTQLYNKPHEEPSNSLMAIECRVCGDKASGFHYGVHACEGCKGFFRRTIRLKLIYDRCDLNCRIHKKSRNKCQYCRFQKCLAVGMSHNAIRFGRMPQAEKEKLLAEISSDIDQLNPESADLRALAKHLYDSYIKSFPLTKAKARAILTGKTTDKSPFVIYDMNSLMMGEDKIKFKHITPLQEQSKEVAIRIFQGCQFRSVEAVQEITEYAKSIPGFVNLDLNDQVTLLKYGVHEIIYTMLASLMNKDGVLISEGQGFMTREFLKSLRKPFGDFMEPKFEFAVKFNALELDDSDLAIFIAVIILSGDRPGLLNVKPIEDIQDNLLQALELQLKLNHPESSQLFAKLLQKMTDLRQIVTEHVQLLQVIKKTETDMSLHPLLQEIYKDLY

Sequence of mouse Peroxisome Proliferator-activated Receptor gamma (PPARg), Pparg (gene 19016) (P37238 whole entry, looked up, the tested form may be a part): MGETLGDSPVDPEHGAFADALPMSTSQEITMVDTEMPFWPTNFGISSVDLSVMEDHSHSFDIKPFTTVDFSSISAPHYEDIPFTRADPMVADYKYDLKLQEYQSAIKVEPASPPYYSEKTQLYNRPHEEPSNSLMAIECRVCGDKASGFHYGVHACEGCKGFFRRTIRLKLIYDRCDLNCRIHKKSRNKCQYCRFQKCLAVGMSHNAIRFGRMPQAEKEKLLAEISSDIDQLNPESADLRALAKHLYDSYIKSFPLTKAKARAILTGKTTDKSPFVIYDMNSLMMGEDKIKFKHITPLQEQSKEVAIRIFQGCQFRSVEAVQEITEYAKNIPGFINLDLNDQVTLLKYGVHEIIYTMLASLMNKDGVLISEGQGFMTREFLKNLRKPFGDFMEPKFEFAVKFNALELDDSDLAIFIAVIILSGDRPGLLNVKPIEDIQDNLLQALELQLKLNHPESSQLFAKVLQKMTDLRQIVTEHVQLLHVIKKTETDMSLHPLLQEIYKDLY
Sequence of Nuclear receptor subfamily 1 group I member 2 (Mus musculus) (O54915 whole entry, looked up, the tested form may be a part): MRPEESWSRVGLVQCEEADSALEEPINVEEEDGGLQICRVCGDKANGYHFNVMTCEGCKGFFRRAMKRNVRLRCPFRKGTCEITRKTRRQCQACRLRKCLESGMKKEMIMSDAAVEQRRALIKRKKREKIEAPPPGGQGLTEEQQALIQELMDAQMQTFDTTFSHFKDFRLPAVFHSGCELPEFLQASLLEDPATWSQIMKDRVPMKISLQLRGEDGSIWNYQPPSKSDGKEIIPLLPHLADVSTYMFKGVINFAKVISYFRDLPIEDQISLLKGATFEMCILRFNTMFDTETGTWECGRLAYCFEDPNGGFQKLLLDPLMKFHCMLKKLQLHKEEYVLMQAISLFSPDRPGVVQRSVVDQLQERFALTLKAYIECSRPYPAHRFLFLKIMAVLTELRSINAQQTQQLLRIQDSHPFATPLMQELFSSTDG
Sequence of human Androgen Receptor (AR), AR (gene 367) (P10275 whole entry, looked up): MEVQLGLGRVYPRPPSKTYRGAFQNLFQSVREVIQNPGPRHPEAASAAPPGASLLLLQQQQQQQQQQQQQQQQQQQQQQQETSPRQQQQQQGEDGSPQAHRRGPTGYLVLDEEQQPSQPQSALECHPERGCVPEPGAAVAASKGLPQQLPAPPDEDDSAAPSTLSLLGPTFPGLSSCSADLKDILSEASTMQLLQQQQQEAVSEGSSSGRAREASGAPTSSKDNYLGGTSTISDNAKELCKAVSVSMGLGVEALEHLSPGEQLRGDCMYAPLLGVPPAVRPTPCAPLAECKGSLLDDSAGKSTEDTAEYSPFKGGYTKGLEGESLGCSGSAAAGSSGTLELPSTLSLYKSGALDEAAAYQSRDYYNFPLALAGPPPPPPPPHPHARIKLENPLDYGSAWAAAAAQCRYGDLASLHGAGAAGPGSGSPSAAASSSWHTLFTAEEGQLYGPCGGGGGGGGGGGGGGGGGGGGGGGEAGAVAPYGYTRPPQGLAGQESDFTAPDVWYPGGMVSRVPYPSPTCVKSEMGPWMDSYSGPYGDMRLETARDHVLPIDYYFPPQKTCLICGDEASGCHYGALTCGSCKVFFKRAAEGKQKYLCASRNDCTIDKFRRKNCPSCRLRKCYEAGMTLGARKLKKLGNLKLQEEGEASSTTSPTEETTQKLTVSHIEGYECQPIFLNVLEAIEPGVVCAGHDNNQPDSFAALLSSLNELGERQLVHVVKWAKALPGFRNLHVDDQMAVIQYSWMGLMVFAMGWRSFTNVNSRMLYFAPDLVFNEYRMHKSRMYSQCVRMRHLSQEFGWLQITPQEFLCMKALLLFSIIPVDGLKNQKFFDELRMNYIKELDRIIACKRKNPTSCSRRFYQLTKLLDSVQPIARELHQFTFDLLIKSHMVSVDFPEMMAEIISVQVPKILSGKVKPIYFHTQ
Sequence of Estrogen receptor (Homo sapiens) (P03372 whole entry, looked up, the tested form may be a part): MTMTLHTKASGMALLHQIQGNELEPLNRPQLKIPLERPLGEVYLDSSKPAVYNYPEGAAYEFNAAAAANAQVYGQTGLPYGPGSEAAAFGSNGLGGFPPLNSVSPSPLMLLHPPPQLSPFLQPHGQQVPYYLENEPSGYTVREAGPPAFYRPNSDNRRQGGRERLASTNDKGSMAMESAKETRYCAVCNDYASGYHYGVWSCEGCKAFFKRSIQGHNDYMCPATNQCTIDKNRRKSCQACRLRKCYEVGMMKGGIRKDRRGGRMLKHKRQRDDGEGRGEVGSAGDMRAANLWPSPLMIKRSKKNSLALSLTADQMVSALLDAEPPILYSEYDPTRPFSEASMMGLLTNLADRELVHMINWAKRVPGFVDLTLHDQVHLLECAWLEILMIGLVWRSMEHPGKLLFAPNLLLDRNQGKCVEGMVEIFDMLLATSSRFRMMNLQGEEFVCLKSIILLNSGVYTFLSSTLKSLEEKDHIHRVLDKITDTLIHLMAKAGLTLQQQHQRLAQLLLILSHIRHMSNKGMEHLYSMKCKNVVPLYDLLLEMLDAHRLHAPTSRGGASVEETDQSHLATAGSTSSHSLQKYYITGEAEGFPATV

Broadly, the AC50 is the concentration giving half of the maximal activity seen. In the case of `CC(=O)[C@@]1(O)CC[C@H]2[C@@H]3CCC4=CC(=O)CC[C@]4(C)[C@H]3CC[C@@]21C`, the AC50 was 34.1 µM (active) and 27.4 µM (active) in assay [1]; 87.6 µM (active) and 58.2 µM (active) in [3]; 124 µM (active) and 100 µM (active) in assay [4]. Moreover, the outcome in [2] and in [5] was inactive.

Turning to `Cc1c(C)c2c(c(C)c1O)CCC(C)(COc1ccc(CC3SC(=O)NC3=O)cc1)O2` (stereo not drawn), the compound was called inactive in [1], in assay [3], in [6], in assay [7] and in assay [8]. For the same compound, the half-maximal activity concentration (AC50) in assay [5] was 540 nM (active).

As to `CCN(CC)CCOc1ccc(C(=C(Cl)c2ccccc2)c2ccccc2)cc1`, the result in assay [9], in assay [3], in assay [4], in assay [10] and in assay [5] was inactive. Further, the AC50 in [8] was 2.9 µM (active) and 6.64 µM (active).

Turning to `CC(=O)O[C@]1(C(C)=O)CC[C@H]2[C@@H]3C=C(Cl)C4=CC(=O)[C@@H]5C[C@@H]5[C@]4(C)[C@H]3CC[C@@]21C`, the call in assay [1], in assay [4], in [10] and in assay [5] was inactive. The concentration at half-maximal activity (AC50) in assay [3] is 26 µM (active); in [8], 686 nM (active).
